SMILES strings stand for the structures. Where “and” joins values, the source holds several entries; their conditions need not be identical. Equal values may be shown once. Results filed as inconclusive are left out. A number with no mark means an inactive call. Calls of active or inactive are those of the source. Calls come from the whole dose curve; as a rule, active = well fitted curve in the direction sought with a large enough effect; inconclusive = small, poorly fitted or top-dose-only effect, or another doubt; inactive = no such curve, though single readings can be large; an effect the other way counts as inactive or inconclusive.

Experiment [1] in a line: Viability qHTS for spleen associated tyrosine kinase inhibitor (SYKi) drug resistant MV4-11 cells (AID 1963824). Note: nearly all actives have a fitted effect of over 35% in size. In a few lines: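 CellTiter-Glo luminescence, read 10 min after reagent addition, reports viability after a 72 hr compound exposure. Cells are an MV4-11 line made resistant to SYK inhibition, seeded at 500 per well onto compound-containing plates.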
Experiment [2] is described as follows: Quantitative highthroughput screen to assess conditional lethalithy of NOMO1 cells grown in Human Plasma-Like Medium with dialyzed fetal bovine serum (HPLM+ds) (AID 1963878).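 For Viability: 100% = DMSO wells and 0% = empty wells on each plate.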 Note: nearly all actives have a fitted effect of over 35% in size. An outline of the steps:
(§1)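 Each medium arm—HPLM with 10% dialyzed FBS, or RPMI1640 with 5 mM glucose and 10% untreated or dialyzed FBS—was screened against an 11-point, 3-fold compound titration for 48 h at 37 °C, with CellTiter-Glo luminescence as endpoint.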

Experiment [3] can be described thus: Quantitative highthroughput screen to assess conditional lethalithy of P12 Ichikawa cells grown in Human Plasma-Like Medium with dialyzed fetal bovine serum (HPLM+ds) (AID 1963879). For Viability: series mostly up to about 46 µM. Note: nearly all actives have a fitted effect of over 35% in size. Particulars: Potency: viability. An outline of the steps: as §1
Experiment [4] can be described thus: Quantitative highthroughput screen to assess conditional lethalithy of P12 Ichikawa cells grown in RPMI1640 with dialyzed fetal bovine serum (RPMI+ds) (AID 1963880).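 For Viability: 100% = DMSO wells and 0% = empty wells on each plate.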 Note: nearly all actives have a fitted effect of over 35% in size. To be noted: Potency: P12-Ichikawa viability. In a few lines: as §1
Experiment [5] can be described thus: Quantitative highthroughput screen to assess conditional lethalithy of SEM cells grown in Human Plasma-Like Medium with dialyzed fetal bovine serum (HPLM+ds) (AID 1963882). For Viability: series mostly up to about 46 µM. Note: nearly all actives have a fitted effect of over 35% in size. In a few lines: as §1
Experiment [6] is described as follows: Quantitative highthroughput screen to assess conditional lethalithy of SEM cells grown in RPMI1640 with unreated serum (RPMI+s) (AID 1963883).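 For Viability: 100% = DMSO wells and 0% = empty wells without cells.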 Note: nearly all actives have a fitted effect of over 35% in size. In a few lines:
as §1

Experiment [7] can be described thus: Quantitative highthroughput screen to assess conditional lethalithy of SEM cells grown in RPMI1640 with dialyzed fetal bovine serum (RPMI+ds) (AID 1963884).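 For Viability: series mostly up to about 46 µM; 100% = DMSO control wells and 0% = empty wells without cells.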 Note: nearly all actives have a fitted effect of over 35% in size. In a few lines: as §1
Experiment [8] in a line: Cellular viability qHTS for adrenocortical cancer (ACC) cell line SW-13 (AID 1963989).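 For activity (max response): cells grown in serum-free medium with ITS supplement; % is set by controls: 0 for no effect and ±100 for the full control effect.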 Note: nearly all actives have a fitted effect of over 65% in size. Particulars: SW-13 ACC cells viability, CellTiter-Glo, 48 h; activity (max response): active compounds read low. In a few lines: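 Luminescent ATP read-out (CellTiter-Glo, 20 min at room temperature) measured metabolically competent SW-13 cells after 48 h compound treatment. Final concentrations spanned up to 46 uM; bortezomib served as positive control.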

Experiment [9] is described as follows: Cellular viability qHTS for adrenocortical cancer (ACC) cell line NCI-H295R (AID 1963990). Note: nearly all actives have a fitted effect of over 60% in size. An outline of the steps:
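IC50 and maximal efficacy derive from four-parameter logistic modelling of titration curves, with reads scaled between DMSO-only wells (0%) and doxorubicin hydrochloride (100% inhibition). Compounds spanned up to 46 uM over 48 h.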

A short description of experiment [10]: Quantitative highthroughput screen to assess conditional lethalithy of NOMO1 cells grown in RPMI1640 with untreated serum (RPMI+s) (AID 1963876).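 For Viability: 100% = DMSO wells and 0% = empty wells without cells.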 Note: nearly all actives have a fitted effect of over 35% in size. An outline of the steps:
as §1

A short description of experiment [11]: Quantitative highthroughput screen to assess conditional lethalithy of P12 Ichikawa cells grown in RPMI1640 with untreated serum (RPMI+s) (AID 1963881).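 For Viability: series mostly up to about 46 µM; 100% = DMSO wells and 0% = empty wells without cells.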 Note: nearly all actives have a fitted effect of over 35% in size. Particulars: Potency: viability. In a few lines:
as §1

Experiment [12] in a line: Quantitative highthroughput screen to assess conditional lethalithy of NOMO1 cells grown in RPMI1640 with dialyzed fetal bovine serum (RPMI+ds) (AID 1963877). Note: nearly all actives have a fitted effect of over 30% in size. In a few lines: as §1
Potency is the fitted concentration of half-maximal effect.

Turning to `Clc1ccccc1C(c1ccccc1)(c1ccccc1)n1cccn1`, the Potency in experiment [1] was 16600 nM (active). Also, the Potency entry in [2], in [3], in experiment [4], in experiment [5], in experiment [6] and in [7] was “inactive” throughout. The Potency result in experiment [9] was “inactive”. Further, the activity (max response) in experiment [8] was -15.1%.
On to `COc1ccc2c(c1OC)CN1CCc3cc4c(cc3C1C2)OCO4` (centres undefined), for which the Potency is 4110 nM (active) in experiment [1]; 1480 nM (active) in experiment [10]; 1480 nM (active) in experiment [2]; 2640 nM (active) in [3]; 1050 nM (active) in experiment [5]; 469 nM (active) in experiment [7].
Regarding `O=C(NCCN1CCC2(CC1)C(=O)NCN2c1cccc(F)c1)c1ccc2ccccc2c1`, in [1], the Potency was 5800 nM (active).
On the same count and under the same terms, the same measure for `CC1=CC2/C=C(\C)CCC(O)C3OC(C)(C)OC3CC(=O)OC23C(=O)NC(CC(C)C)C3C1C` (centres undefined): 12600 nM (active).
For the compound `Cn1cc(C2=C(c3cn(C4CCN(Cc5ccccn5)CC4)c4ccccc34)C(=O)NC2=O)c2ccccc21`, the Potency in [1] is 5250 nM (active). Besides, the Potency result in experiment [2], in [3], in experiment [4], in [11] and in experiment [9] was “inactive” throughout. For the same compound, the activity (max response) in experiment [8] is -7.67% and -14.7%.
For `CN(C)[C@@H]1C(=O)C(C(N)=O)=C(O)[C@@]2(O)C(=O)C3=C(O)c4c(O)cccc4[C@@](C)(O)[C@H]3C[C@@H]12`, the Potency entry in experiment [2] and in experiment [5] was “inactive” in each case.
`CC1=C(O)C(=O)C=C2C1=CC=C1[C@@]2(C)CC[C@@]2(C)[C@@H]3C[C@](C)(C(=O)O)CC[C@]3(C)CC[C@]12C`: the Potency is 2960 nM (active) in experiment [11] and 2640 nM (active) in [5].
On to `O=S(=O)(CC1CS1)c1ccc(Oc2ccccc2)cc1` (centres undefined), for which, in experiment [6], the Potency is 20900 nM (active).
Same read-out and setting: the entry for `CCOC(=O)Nc1ccc(NCc2ccc(F)cc2)cc1N` is “inactive”.
`CC(C)(O)C=CC(=O)[C@](C)(O)[C@H]1[C@H](O)C[C@]2(C)[C@@H]3CC=C4[C@@H](C=C(O)C(=O)C4(C)C)[C@]3(C)C(=O)C[C@@]12C`: the Potency in [12] was 166 nM (active); in [2] it was 209 nM (active); in experiment [3] it was 166 nM (active); in experiment [5], 59 nM (active); in experiment [6], 46.9 nM (active).
On to `CC[C@@H]1[C@@H](C)O[C@@](O)([C@@H](C)[C@H](O)[C@H](C)[C@H]2OC(=O)C=CC=C[C@@H](C)[C@@H]([C@@H](C)[C@@H](O)[C@H](C)[C@@]3(O)C[C@H](O[C@H]4C[C@H](O)[C@H](O)[C@H](C)O4)[C@H](CC)[C@@H](C)O3)OC(=O)C=CC=C[C@@H]2C)C[C@H]1O[C@H]1C[C@H](O)[C@H](O)[C@H](C)O1`, for which the Potency in [10] is 2960 nM (active); in experiment [12], 2640 nM (active); in [3], 2960 nM (active); in experiment [4] it was 3320 nM (active); in [5] it was 2350 nM (active); in experiment [6] it was 2640 nM (active). Further, the Potency in experiment [7] was 1870 nM (active).
With `c1ccc2c(c1)OCC(C1=NCCN1)O2` (centres undefined), the Potency result in experiment [1] is “inactive”. The Potency in experiment [9] was 13000 nM (active).
Regarding `C[C@@]12OC(=O)[C@]1([C@@H](O)[C@@H]1C=CCCC1)NC(=O)[C@H]2CCCl`, the Potency in experiment [10] is 235 nM (active); in experiment [3], 235 nM (active); in experiment [4], 187 nM (active); in experiment [11], 235 nM (active); in experiment [5] it was 52.6 nM (active); in experiment [7], 46.9 nM (active).
Turning to `COc1cc2cc(c1Cl)N(C)C(=O)C[C@H](OC(=O)C(C)C)[C@]1(C)O[C@H]1[C@H](C)[C@@H]1C[C@@](O)(NC(=O)O1)[C@H](OC)C=CC=C(C)C2`, the Potency result in experiment [10], in experiment [3], in [11], in [5] and in experiment [7] was “inactive” each time.
Take `CCC(CC)(CNC(=O)CCCO)c1cccc(OC)c1`: the Potency entry in [1] and in experiment [9] was “inactive” each time.
For the compound `CC(C)(C)[C@]1(O)C[C@@H]2OC(=O)C[C@@]23C(=O)O[C@@H]2OC(=O)[C@H](O)C213` (some centres undefined), the Potency result in experiment [10], in experiment [3] and in [11] was “inactive” throughout.
For `COc1ccc2c(c1)CN(C)CC2c1ccc(Cl)c(Cl)c1` (centres undefined), the values for the Potency in experiment [10] and in experiment [12] were 23500 nM (active) and 9350 nM (active), respectively. The Potency result in experiment [3] and in experiment [11] was “inactive” each time.
With `C[C@]12Cc3cn[nH]c3C[C@@H]1CC[C@@H]1[C@H]2CC[C@@]2(C)[C@H]1CC[C@]2(C)O`, the Potency result in experiment [10], in experiment [3], in experiment [4], in experiment [11], in experiment [5] and in experiment [6] was “inactive” each time. Also, in experiment [7], the Potency entry was “inactive”.
Regarding `O=c1[nH]c2ccc(Cl)cc2c(N[C@@H]2CN3CCC2CC3)c1-c1nc2ccccc2[nH]1`, the Potency in experiment [12] is 148 nM (active); in experiment [3], 469 nM (active); in [4], 372 nM (active); in [5], 41.8 nM (active); in experiment [6], 83.3 nM (active); in [7], 66.2 nM (active). The Potency in experiment [8] was 3550 nM (active); in [9], 355 nM (active).

The values are drawn from PubChem BioAssay (NCATS).
